From the supplement of paper PMC10849652
Of roughly 7,900 targets only a part is listed; those with a hit were picked by preference. About 0.6% of all pairs of compound and target were hits.

Assays:
Experiment in all cases: log2 fold change, soluble protein after heating vs DMSO (PISA); higher = thermal stabilisation; K562 cells, 10 uM, 30 min; active = over 0.2 and 3.5 SD of the protein, either way, in both replicates (recomputed)
[1] = compound: C1=CC=C(C=C1)[C@H](COC2=CC3=C(C=C2)NC(=O)N3)NC(=O)C4=CC=CN(C4=O)CC5=CC(=C(C=C5)F)F
How it was run: (§1)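 Quantification of soluble protein used TMTpro 16plex LC-MS/MS, with channel sums equalised. Samples were the supernatant after 21,000xg for 90 min of pooled aliquots from K562 cells (2×10^6 cells/mL) treated with 10 μM compound for 30 min, heated for 3 min over 48°C-58°C, and extracted in PBS with 0.5% NP-40 at 4°C. Values, from duplicates, describe thermal stability against control samples on a log2 fold-change scale.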

[2] = compound: CC1=C(SC2=C1C(=N[C@H](C3=NN=C(N32)C)CC(=O)N)C4=CC=C(C=C4)Cl)C
How it was run: as §1

[3] = compound: CC1=C2C(=CC=C1)N=C(N(C2=O)C3=CC=CC=C3C)CN4C=NC5=C(N=CN=C54)N
How it was run: as §1

[4] = compound: Cc1sc2c(c1C)C(c1ccc(Cl)cc1)=N[C@@H](CC(=O)OC(C)(C)C)c1nnc(C)n1-2
How it was run: as §1

[5] = compound: c1ccc([C@@H]2C[C@H]2NC2CCNCC2)cc1
How it was run: as §1

Measured: log2 fold change

MYL12B (UniProt O14950)
UniProt O14950, sequence (O14950 whole entry, looked up): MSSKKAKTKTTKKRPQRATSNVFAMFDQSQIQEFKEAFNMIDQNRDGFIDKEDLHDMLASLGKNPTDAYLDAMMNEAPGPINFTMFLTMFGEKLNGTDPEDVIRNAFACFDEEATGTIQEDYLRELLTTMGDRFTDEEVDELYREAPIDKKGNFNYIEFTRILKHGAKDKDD
inactive: [1] 0.028 | [2] 0.054 | [3] 0.009 | [4] -0.025 | [5] -0.077

NCK1 (UniProt P16333)
inactive: [1] -0.077 | [2] 0.025 | [3] 0.168 | [4] 0.044 | [5] -0.085

NIPSNAP3B (UniProt Q9BS92)
UniProt Q9BS92, sequence (Q9BS92 whole entry, looked up): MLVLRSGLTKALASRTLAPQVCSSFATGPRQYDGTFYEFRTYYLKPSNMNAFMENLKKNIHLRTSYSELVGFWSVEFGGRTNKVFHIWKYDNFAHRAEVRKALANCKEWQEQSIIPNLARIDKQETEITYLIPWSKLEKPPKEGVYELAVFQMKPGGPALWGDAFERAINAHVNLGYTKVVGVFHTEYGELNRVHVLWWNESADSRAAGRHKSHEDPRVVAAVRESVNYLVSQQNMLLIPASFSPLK
inactive: [1] 0.045 | [2] -0.031 | [3] 0.017 | [4] -0.021 | [5] 0.099

MTMR14 (UniProt Q8NCE2)
UniProt Q8NCE2, sequence (Q8NCE2 whole entry, looked up): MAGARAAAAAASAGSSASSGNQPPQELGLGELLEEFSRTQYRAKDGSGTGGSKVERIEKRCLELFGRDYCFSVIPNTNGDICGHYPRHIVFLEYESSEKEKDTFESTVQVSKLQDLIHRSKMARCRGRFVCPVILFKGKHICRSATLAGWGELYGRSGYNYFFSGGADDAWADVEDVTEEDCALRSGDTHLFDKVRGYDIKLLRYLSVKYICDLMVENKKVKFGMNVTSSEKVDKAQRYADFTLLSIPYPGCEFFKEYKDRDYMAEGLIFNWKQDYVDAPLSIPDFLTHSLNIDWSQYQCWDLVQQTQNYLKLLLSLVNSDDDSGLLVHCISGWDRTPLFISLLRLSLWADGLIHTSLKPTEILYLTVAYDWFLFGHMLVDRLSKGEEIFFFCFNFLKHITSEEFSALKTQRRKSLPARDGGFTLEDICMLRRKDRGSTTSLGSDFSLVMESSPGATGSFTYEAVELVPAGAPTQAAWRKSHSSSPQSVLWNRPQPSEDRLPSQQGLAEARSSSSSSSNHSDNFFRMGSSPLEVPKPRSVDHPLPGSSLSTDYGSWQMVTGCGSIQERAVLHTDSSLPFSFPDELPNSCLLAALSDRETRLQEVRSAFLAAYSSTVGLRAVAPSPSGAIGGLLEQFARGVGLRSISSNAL
inactive: [1] 0.03 | [2] 0.047 | [3] 0.156 | [4] -0.011 | [5] 0.069

NEMP1 (UniProt O14524)
UniProt O14524, sequence (O14524 whole entry, looked up): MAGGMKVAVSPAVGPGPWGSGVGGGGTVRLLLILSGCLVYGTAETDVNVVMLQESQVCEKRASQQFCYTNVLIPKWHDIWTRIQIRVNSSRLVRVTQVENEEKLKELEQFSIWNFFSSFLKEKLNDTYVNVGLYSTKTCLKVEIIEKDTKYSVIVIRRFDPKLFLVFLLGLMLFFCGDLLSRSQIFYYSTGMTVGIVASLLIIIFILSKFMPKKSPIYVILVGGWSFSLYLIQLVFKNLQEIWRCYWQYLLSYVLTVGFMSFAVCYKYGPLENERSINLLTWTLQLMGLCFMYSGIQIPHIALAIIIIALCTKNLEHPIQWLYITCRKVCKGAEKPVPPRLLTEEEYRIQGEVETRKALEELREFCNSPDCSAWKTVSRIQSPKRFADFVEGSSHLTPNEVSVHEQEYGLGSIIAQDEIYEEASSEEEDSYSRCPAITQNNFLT
inactive: [1] 0.015 | [2] -0.003 | [3] 0.036 | [4] 0.048 | [5] -0.018

NFYC (UniProt Q13952)
UniProt Q13952, sequence (Q13952 whole entry, looked up): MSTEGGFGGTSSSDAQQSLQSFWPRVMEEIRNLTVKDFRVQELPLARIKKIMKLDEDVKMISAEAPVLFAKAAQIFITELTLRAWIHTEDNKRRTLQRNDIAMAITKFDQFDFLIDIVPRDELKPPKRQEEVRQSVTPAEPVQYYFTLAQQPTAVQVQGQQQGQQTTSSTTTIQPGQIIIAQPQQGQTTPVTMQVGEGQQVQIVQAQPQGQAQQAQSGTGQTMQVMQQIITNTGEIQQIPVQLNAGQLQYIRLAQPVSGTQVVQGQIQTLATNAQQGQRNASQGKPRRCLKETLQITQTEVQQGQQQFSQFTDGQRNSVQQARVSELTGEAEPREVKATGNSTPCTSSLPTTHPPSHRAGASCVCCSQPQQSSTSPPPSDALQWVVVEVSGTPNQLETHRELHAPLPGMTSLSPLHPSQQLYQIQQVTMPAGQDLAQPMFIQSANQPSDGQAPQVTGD
inactive: [1] 0.002 | [2] 0.063 | [3] 0.036 | [4] 0.014 | [5] -0.014

PACS1 (UniProt Q6VY07)
UniProt Q6VY07, sequence (Q6VY07 whole entry, looked up): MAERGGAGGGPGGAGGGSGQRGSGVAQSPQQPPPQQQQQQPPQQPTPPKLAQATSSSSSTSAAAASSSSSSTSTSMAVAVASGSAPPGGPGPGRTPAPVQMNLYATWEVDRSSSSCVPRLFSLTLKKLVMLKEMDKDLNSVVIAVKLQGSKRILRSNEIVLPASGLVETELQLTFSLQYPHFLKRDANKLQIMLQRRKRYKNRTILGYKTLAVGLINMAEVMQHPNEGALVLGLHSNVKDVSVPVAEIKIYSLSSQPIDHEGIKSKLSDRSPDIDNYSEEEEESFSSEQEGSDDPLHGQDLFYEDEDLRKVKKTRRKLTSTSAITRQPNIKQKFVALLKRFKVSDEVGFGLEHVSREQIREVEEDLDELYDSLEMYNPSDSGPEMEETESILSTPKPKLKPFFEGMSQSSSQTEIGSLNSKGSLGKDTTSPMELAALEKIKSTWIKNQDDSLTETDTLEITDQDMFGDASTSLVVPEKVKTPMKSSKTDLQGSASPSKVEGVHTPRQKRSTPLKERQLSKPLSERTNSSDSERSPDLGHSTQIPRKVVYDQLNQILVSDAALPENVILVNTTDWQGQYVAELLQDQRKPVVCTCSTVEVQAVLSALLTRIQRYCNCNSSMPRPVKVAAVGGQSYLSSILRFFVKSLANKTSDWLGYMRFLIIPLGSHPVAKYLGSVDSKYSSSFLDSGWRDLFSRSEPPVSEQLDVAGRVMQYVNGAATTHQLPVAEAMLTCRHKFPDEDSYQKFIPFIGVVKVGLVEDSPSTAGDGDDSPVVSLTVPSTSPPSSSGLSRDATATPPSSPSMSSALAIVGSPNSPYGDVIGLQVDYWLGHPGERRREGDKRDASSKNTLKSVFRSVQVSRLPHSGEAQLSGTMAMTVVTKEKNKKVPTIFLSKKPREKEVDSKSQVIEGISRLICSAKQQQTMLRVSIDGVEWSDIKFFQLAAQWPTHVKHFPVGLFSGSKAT
inactive: [1] -0.02 | [2] 0.042 | [3] 0.033 | [4] 0.002 | [5] -0.014

NELFB isoform 2 (UniProt Q8WX92)
UniProt Q8WX92, sequence (Q8WX92 whole entry, looked up): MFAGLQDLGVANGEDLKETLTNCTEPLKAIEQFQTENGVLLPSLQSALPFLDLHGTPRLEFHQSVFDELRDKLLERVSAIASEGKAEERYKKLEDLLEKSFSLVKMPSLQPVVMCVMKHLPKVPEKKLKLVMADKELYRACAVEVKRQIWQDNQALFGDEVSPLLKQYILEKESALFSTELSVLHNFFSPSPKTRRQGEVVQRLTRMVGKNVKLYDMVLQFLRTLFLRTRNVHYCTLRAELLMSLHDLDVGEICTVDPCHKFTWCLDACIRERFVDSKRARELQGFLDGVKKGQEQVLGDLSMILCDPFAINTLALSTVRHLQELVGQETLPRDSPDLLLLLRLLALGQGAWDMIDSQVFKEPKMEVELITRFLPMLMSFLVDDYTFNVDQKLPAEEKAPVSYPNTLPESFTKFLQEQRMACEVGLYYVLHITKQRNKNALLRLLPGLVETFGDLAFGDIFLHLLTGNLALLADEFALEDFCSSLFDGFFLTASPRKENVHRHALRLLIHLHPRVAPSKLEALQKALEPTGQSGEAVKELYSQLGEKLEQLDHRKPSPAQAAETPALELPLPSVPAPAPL
inactive: [1] -0.098 | [2] 0.12 | [3] 0.123 | [4] -0.05 | [5] -0.023

MSH3 (UniProt P20585)
UniProt P20585, sequence (P20585 whole entry, looked up): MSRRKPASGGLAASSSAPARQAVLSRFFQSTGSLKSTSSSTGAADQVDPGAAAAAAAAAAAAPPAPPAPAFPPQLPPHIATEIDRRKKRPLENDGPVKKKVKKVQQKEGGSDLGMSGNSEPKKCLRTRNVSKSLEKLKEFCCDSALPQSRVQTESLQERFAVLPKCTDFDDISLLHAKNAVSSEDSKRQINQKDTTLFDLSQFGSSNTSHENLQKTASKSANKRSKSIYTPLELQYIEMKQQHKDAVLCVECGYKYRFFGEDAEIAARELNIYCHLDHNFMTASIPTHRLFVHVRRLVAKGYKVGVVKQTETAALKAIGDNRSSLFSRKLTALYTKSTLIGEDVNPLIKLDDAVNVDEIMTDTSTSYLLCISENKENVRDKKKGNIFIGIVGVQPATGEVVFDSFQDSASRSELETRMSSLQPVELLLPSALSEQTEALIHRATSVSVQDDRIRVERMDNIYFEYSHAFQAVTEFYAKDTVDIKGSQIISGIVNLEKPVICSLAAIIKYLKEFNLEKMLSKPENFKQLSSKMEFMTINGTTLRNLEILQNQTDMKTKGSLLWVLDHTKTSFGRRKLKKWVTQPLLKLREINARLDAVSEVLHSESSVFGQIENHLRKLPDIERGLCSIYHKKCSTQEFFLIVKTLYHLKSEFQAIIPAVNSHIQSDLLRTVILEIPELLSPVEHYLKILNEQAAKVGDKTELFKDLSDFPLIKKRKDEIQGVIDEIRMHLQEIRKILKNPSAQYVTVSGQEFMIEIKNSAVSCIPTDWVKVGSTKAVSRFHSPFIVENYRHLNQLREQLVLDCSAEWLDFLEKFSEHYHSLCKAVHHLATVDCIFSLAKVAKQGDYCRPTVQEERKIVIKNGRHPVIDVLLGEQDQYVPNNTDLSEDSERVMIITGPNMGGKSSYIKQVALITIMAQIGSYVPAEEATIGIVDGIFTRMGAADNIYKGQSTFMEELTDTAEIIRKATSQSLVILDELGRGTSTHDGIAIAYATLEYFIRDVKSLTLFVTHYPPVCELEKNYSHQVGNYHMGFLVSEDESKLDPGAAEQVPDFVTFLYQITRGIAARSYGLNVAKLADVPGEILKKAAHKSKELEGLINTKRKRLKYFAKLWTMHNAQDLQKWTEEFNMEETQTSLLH
inactive: [1] 0.008 | [2] 0.085 | [3] 0.052 | [4] -0.028 | [5] -0.087
